Screens deposited in PubChem BioAssay by several laboratories.
aDG glyco act – increases alpha dystroglycan glycosylation | AID 624168 | Pro5-aDG cells, alpha-DG glycosylation AlphaScreen (IIH6); 0% Pro5, 100% B10-LARGE cell signal | 360,000 tested, 0.22% active | activation, % at 10 µM;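 active means activation of at least 8% versus controls, or a plate z-score of at least 8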;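 further: Pro5 are CHO cells carrying HIG-tagged alpha-DG that lacks glycosylation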
MPTP block – blocks calcium-induced mitochondrial swelling; isolated mouse mitochondria, Ca2+ swelling absorbance, 30 min; inhibition, % at 10 µM; 360,000 tested, 1.4% active; AID 602449;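 active means inhibition of 50% or more, scaled per plate between neutral and stimulator controls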;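 further: 0% = DMSO wells given calcium and 100% = 1 mM EGTA wells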
SUMO Mot1 rescue – SUMOylation pathway inhibition by Mot1-301 growth rescue | S. cerevisiae Mot1-301 growth rescue, ATP luminescence, 38.5C; percent above DMSO median, 100 means doubled | AID 2716 | 320,000 tested, 1% active | growth rescue, % at 18.8 µM;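 active means every valid replicate shows activation above 250% relative to neutral control wells; inactive means the rest, any valid replicate at or below 250%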;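 further: OY570 slx delta 5 strain wells were the positive control but not used for scaling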
H9c2 protect – protects H9c2 cardiomyocytes from peroxide injury; protection from H2O2 cell death, % at 20 µM; AID 588492; H2O2 injury protection, ATPLite, 2 h; 360,000 tested, 0.63% active;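 active means compounds giving at least 50% protection of heart cells from peroxide-induced death in the single-dose screen, raw or plate-pattern-corrected value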;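 further: 0% = DMSO wells with peroxide and 100% = DMSO wells without peroxide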
Yeast superoxide – lowers age-related superoxide in aged yeast cells. superoxide response (% of plate mean), % at 10 µM. 330,000 tested, 0.18% active. S. cerevisiae aged cells, superoxide DHE fluorescence; hits give low values;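 active means superoxide response under a set limit, about three screen SD below normal, cut at about 65% in these data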;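 further: yeast aged for seven days with compound at 30 °C before DHE staining; 100% = average MFI of all compound-treated wells on the plate with controls excluded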
FAS-TE inh – FAS thioesterase (human) inhibition; P49327; recombinant FAS-TE, OMFH fluorogenic substrate, fluorescence endpoint; inhibition, % at 15 µM; 360,000 tested, 0.67% active; AID 602261;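 active means compounds whose normalised, plate-corrected inhibition of enzyme fluorescence in the single-dose primary screen is 50% or more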;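 further: 0% = DMSO with enzyme and 100% = substrate without enzyme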
FAS-TE inh conf – FAS thioesterase (human) inhibition, confirmation. shares compounds with FAS-TE inh. recombinant FAS-TE, OMFH fluorogenic substrate, fluorescence. inhibition, % at 15 µM. 2,300 tested, 45% active;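 active means compounds inhibiting the enzyme by at least 50% at 15 µM in any one of the replicates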;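 further: 0% = enzyme with DMSO only and 100% = wells lacking enzyme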
Starred values were filed as active, the others as inactive; · = not tested or not shown. A selection: hits, their analogues and other compounds. The true share with any hit is near 3.8%.

SMILES	aDG glyco act	MPTP block	SUMO Mot1 rescue	H9c2 protect	Yeast superoxide	FAS-TE inh	FAS-TE inh conf
C/C(=N\Nc1nc(Cl)c(Cl)cc1Cl)c1ccc(S(=O)(=O)NCc2ccco2)cc1	0.5	12.9	6.0	-1.5	80.3	52.0*	41.3
Cc1cc2oc(=O)cc(CN3CCN(S(=O)(=O)/C=C/c4ccccc4)CC3)c2cc1C	1.2	1.8	358.9	-4.8	104.0	54.1*	11.6
Cc1cc(C)n(-c2nc3ccccc3c(=O)n2OCC#N)n1	-0.2	-1.3	-17.7	26.5	106.0	-5.5	·
CC(=O)c1ccc(N2CCN(c3ccc(S(=O)(=O)NCCN(C)C)cc3[N+](=O)[O-])CC2)cc1	0.5	3.5	-3.0	-8.7	105.6	-6.1	·
O=C1NC[C@H](CCCCN2C[C@H](Cc3ccc(O)cc3)N(Cc3ccccc3)C(=O)C2=O)N(CC2CCCCC2)C1=O	-0.2	-1.3	·	·	·	1.8	·
CN(C(=O)c1cccnc1)c1nnc(-c2cnccn2)s1	-0.2	-1.9	0.6	8.0	99.5	-7.4	·
Cc1cc(C)c(C#N)c(SCC(=O)c2ccc(Cl)cc2Cl)n1	-0.4	2.4	4.6	-2.0	85.7	71.7*	37.3*
O=C(/C=C/c1cc([N+](=O)[O-])ccc1OC(F)F)NCc1ccc(F)cc1	0.3	-1.1	-0.5	-1.3	108.4	71.7*	86.2*
Cc1nc(N2CCN(S(=O)(=O)c3ccccc3C#N)CC2)c2c(-c3cccs3)csc2n1	-0.1	2.6	10.7	21.6	112.2	50.7*	30.5
Cc1cc(Cl)ccc1NC(=O)CCC(=O)N/N=C/c1cc([N+](=O)[O-])ccc1O	0.1	17.1	22.4	33.1	91.1	55.3*	70.4*
CC(C)C[C@@H]1O[C@H](C(C)C)Cc2[nH][nH]c(=O)c21	-0.2	-0.1	·	·	·	-14.1	·
CN(Cc1ccccc1)C(=O)COC(=O)c1cc(Cl)nc(Cl)c1	0.0	2.4	-19.3	3.1	104.9	50.7*	64.2*
S=C1SCN(Cc2cccnc2)CN1Cc1cccnc1	0.1	1.2	93.5	-3.1	108.2	-3.4	·
CC(C)Cn1c(=O)c2ccccc2c2ccccc2c1=O	0.5	3.0	2.5	-2.4	90.6	23.6	·
Cc1ccc2c(c1)NC(=O)[C@@]1(C)[C@@H](c3ccccc3)[C@H]3COc4ccccc4[C@@H]3N1C2=O	0.1	0.2	234.7	-11.1	·	67.8*	27.2
Cc1cc(-c2ccccc2)nc(N/N=C/c2ccc([N+](=O)[O-])cc2)n1	0.1	0.4	217.6	53.4*	89.8	67.3*	46.3*
CC(C)(C)n1ncc2c(=O)n(Cc3cc(F)c(Cl)cc3Cl)cnc21	1.6	11.4	12.2	-4.5	100.6	52.0*	34.8
O=C(OCc1cn([C@H]2C[C@H](c3ccc(Cl)cc3)N(C(=O)C3CCCCC3)C[C@@H]2O)nn1)c1ccccc1	0.1	-0.7	·	19.8	·	6.5	·
COc1ccc(N2C(=O)N3[C@H](c4ccc(Br)cc4)[C@@H]4C(=O)N(C(C)(C)C)C(=O)[C@@H]4[C@]3(Cc3ccccc3)C2=O)cc1	0.0	2.9	4.2	15.8	91.0	71.0*	40.2
CNc1cncc(-c2ccc(S(C)(=O)=O)cc2)n1	0.0	-0.9	·	2.1	·	-6.9	·
CC(=O)Nc1ccc(NC(=O)c2ccccc2S(=O)(=O)c2ccc([N+](=O)[O-])cc2)cc1	-0.1	0.7	-7.1	-1.1	121.0	59.3*	63.9*
COc1ccc(/C=C(\NC(=O)c2ccc([N+](=O)[O-])cc2)C(=O)NCCCN2CCOCC2)cc1	0.0	-2.3	-25.1	2.6	109.8	75.8*	79.3*
O=[N+]([O-])c1cc(-c2csc(NCCc3nc4cc(C(F)(F)F)ccc4n3CCCO)n2)ccc1Cl	-0.2	0.3	1.6	-12.3	102.9	80.6*	69.9*
O=C1COc2ccc(C(=O)NC3CC3)cc2N1	-0.1	-0.5	-11.4	0.3	99.8	-1.7	·
O=C(NC(C(=O)N/N=C/c1cc([N+](=O)[O-])ccc1O)c1n[nH]c(=O)c2ccccc12)c1ccccc1 (stereo not given)	-0.1	-7.4	-9.8	43.3	104.5	66.9*	78.4*
SMILES	aDG glyco act	MPTP block	SUMO Mot1 rescue	H9c2 protect	Yeast superoxide	FAS-TE inh	FAS-TE inh conf
COc1ncccc1-c1ccc2nncn2c1	0.2	-1.5	·	9.7	·	-6.6	·
CCCn1c(N)c(N(CCOC)C(=O)CSCC(=O)Nc2ccc(C)cc2)c(=O)[nH]c1=O	0.1	-1.5	-15.8	-4.1	86.4	-5.0	·
FC(F)(F)C(F)(F)c1nc2nc(Cl)c(Cl)nc2[nH]1	-0.3	0.6	·	0.6	·	-4.6	·
Cc1cccc([C@@H]2[C@@H]3C(=O)N(Cc4ccccc4)C(=O)[C@@H]3[C@]3(CC(C)C)C(=O)N(c4cccc(Cl)c4)C(=O)N23)c1	0.7	0.7	17.3	-6.8	100.2	71.7*	27.1
CN(c1ccccc1)S(=O)(=O)c1cccc(C(=O)NCc2ccccc2)c1	0.3	-1.5	3.6	-12.4	73.2	14.8	·
COc1ccc(NC(=O)CC2C(=O)N(C)C(=S)N2Cc2cccs2)cc1 (stereo not given)	0.1	0.8	-11.4	0.0	98.8	50.6*	57.6*
COc1ccc2cc(C3(C)NC(=O)N(CC(=O)NCC(F)(F)F)C3=O)ccc2c1 (stereo not given)	0.0	1.7	71.4	1.5	104.8	-5.9	·
Cc1ccc(C)n1-c1ccccc1N	·	·	-3.5	·	110.6	·	·
CCN1C(=O)[C@H]2[C@@H](c3ccc(C)cc3)N3C(=O)N(c4ccc(C)cc4)C(=O)[C@@]3(Cc3ccc(Cl)cc3)[C@H]2C1=O	0.3	3.4	100.7	-2.1	93.7	59.5*	20.1
CN1C2CCC1CC(NS(=O)(=O)c1cc(Cl)c(Cl)cc1Cl)C2 (stereo not given)	0.1	-0.5	222.6	4.6	113.9	0.3	·
O=C(c1ccncc1)N1CCN(C(=O)c2ccco2)CC1	-0.1	-2.2	0.8	-3.1	102.5	-3.9	·
O=C(CCNC(=O)c1ccccc1Cl)NCC1CCCO1 (stereo not given)	-0.1	-0.5	-2.1	1.4	104.8	-0.4	·
Cc1ccc(NC(=O)CN(C)C(=O)c2ccc(Cl)c([N+](=O)[O-])c2)cc1	0.3	-1.1	-4.0	-5.5	97.1	59.5*	67.6*
Cc1ccc(S(=O)(=O)N2CCC(C(=O)N3CC(C)OC(C)C3)CC2)cc1 (stereo not given)	-0.2	-1.7	-2.7	-4.6	96.9	-0.2	·
